PubChem BioAssay (NCATS)
Results filed as inconclusive are left out. Activity calls are given as the source filed them. Unless noted, the call rests on the fitted dose curve; in most records, active means well fitted curve in the direction sought with a large enough effect; inconclusive means small, poorly fitted or top-dose-only effect, or another doubt; inactive means no such curve, though single readings can be large; an effect the other way counts as inactive or inconclusive.

Legend:
[1] = qHTS Assay for Lipid Storage Modulators (AID 1519; calls by dose curve; further: potency means the concentration at half of the fitted maximal effect; on activity change, negative = inhibition: on the % scale 0 is the no-effect control and ±100 the full control effect); settings: Drosophila S3 cells, BODIPY lipid droplet/cell ratio, laser cytometry, cells loaded with oleic acid; for activity change, negative = inhibition: at 57.5 µM (top of the series)
Summary of the method: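 Cells seeded at 5,000 per well were treated with compounds over a concentration series and loaded with oleic acid (400 uM, as added). Lipid droplet fluorescence (488 nm excitation, 500-530 nm channel) was read by laser-scanning cytometry and normalized to 20 uM Triacsin C.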

[2] = target: Ubiquitin carboxyl-terminal hydrolase 1 (Homo sapiens) (UniProt O94782); assay: Inhibitors of USP1/UAF1: Pilot qHTS (AID 504865); settings: purified USP1/UAF1, Ub-rhodamine cleavage fluorescence; series mostly up to 114 µM;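 further: rhodamine fluorescence freed from ubiquitin-rhodamine substrate followed over time; top concentration of the series differs between compounds; on the % scale 0 is the no-effect control and ±100 the full control effect; nearly all actives have a fitted effect of over 35% in size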
Sequence of Ubiquitin carboxyl-terminal hydrolase 1 (Homo sapiens) (O94782 whole entry, looked up): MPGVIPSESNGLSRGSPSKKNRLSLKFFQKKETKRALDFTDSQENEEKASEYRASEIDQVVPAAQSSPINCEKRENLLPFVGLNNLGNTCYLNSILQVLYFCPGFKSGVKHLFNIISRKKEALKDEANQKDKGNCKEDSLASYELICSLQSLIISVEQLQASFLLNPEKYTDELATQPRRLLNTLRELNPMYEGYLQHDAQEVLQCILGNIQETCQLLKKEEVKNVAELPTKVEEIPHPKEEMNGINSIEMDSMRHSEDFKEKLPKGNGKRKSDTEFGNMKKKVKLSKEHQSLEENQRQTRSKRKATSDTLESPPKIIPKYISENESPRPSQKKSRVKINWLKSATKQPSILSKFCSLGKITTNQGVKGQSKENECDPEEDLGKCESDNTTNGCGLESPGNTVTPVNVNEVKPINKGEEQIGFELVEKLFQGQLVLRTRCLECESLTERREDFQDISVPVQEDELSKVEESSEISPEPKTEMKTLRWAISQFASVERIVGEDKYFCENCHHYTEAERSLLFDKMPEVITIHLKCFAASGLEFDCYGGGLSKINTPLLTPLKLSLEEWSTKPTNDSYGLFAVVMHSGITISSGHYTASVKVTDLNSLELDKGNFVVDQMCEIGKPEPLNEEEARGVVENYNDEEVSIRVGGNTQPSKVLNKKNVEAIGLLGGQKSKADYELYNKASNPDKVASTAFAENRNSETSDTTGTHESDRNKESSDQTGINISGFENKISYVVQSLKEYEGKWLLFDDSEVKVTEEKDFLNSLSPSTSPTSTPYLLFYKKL
Summary of the method: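 USP1/UAF1 complex (1nM) preincubated with compound 15 min at room temperature, then Ub-Rho substrate (150nM final) added. Fluorescence read kinetically at 480/540 nm, 6 reads every 60 seconds. Buffer: 50mM HEPES pH 7.8, 0.5mM EDTA, 0.1 mg/ml BSA, 1mM TCEP, 0.01% Tween-20.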

[3] = target: ATP-dependent 6-phosphofructokinase (Trypanosoma brucei brucei) (UniProt O15648); assay: qHTS Assay to Find Inhibitors of T. brucei phosphofructokinase: hit validation (AID 492961);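 further: luminescence reports ADP formed as PFK phosphorylates fructose-6-phosphate with ATP; on the % scale 0 is the no-effect control and ±100 the full control effect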; settings: T. brucei PFK, ADP-Glo luminescence; series mostly up to 24.3 µM
Sequence of ATP-dependent 6-phosphofructokinase (Trypanosoma brucei brucei) (O15648 whole entry, looked up): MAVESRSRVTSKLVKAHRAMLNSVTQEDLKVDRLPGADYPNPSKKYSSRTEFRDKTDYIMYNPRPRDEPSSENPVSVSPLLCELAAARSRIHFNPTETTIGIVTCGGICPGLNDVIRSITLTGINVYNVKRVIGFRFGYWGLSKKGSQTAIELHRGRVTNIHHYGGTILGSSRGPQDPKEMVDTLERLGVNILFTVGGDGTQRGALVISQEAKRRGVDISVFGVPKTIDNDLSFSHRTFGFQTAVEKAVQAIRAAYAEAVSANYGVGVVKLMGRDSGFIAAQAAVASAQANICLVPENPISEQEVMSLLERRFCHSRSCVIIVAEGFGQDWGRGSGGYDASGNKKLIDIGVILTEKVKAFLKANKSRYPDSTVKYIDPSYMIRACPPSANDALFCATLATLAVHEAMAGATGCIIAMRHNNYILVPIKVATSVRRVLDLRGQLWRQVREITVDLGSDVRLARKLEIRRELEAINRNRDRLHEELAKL
Summary of the method: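 Inhibition of parasite PFK is measured as reduced ADP formation, quantified via luciferase after ATP depletion. Assay used 0.1 mM ATP, 0.5 mM F6P, 1.25 nM enzyme, 45 min incubation.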

[4] = qHTS profiling for inhibitors of Plasmodium falciparum proliferation (AID 504749); further: potency means the concentration at half of the fitted maximal effect;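 on activity, negative = inhibition: 0% = DMSO vehicle and full inhibition = artemisinin control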; on all read-outs here: nearly all actives have a fitted effect of over 60% in size; settings: P. falciparum in erythrocytes, SYBR Green DNA, 72 h; for activity, negative = inhibition: at 28.7 µM (top of the series)
Summary of the method: (§1)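 Each compound contacts P. falciparum-infected red blood cells for 72 h at 37 C; lysis buffer (Tris, EDTA, saponin, Triton X, SYBR Green I) is added and fluorescence measured next morning; values normalized to controls.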

3D7 = assay: as above; settings: P. falciparum in erythrocytes, SYBR Green DNA, 72 h; series mostly up to 12.8 µM
Summary of the method: as §1

AS120 = assay: as above; settings: P. falciparum in erythrocytes, SYBR Green DNA, 72 h; series mostly up to 12.8 µM
Summary of the method: as §1

C2A = assay: as above; settings: P. falciparum in erythrocytes, SYBR Green DNA, 72 h; series mostly up to 12.8 µM
Summary of the method: as §1

CP217 = assay: as above; settings: P. falciparum in erythrocytes, SYBR Green DNA, 72 h; series mostly up to 12.8 µM
Summary of the method: as §1

CP237 = assay: as above; settings: P. falciparum in erythrocytes, SYBR Green DNA, 72 h; series mostly up to 12.8 µM
Summary of the method: as §1

CP238 = assay: as above; settings: P. falciparum in erythrocytes, SYBR Green DNA, 72 h; series mostly up to 12.8 µM
Summary of the method: as §1

CP252 = assay: as above; settings: P. falciparum in erythrocytes, SYBR Green DNA, 72 h; series mostly up to 12.8 µM
Summary of the method: as §1

CP262 = assay: as above; settings: P. falciparum in erythrocytes, SYBR Green DNA, 72 h; series mostly up to 12.8 µM
Summary of the method: as §1

CP269 = assay: as above; settings: P. falciparum in erythrocytes, SYBR Green DNA, 72 h; series mostly up to 12.8 µM
Summary of the method: as §1

CP297 = assay: as above; settings: P. falciparum in erythrocytes, SYBR Green DNA, 72 h; series mostly up to 12.8 µM
Summary of the method: as §1

ECU = assay: as above; settings: P. falciparum in erythrocytes, SYBR Green DNA, 72 h; series mostly up to 12.8 µM
Summary of the method: as §1

PAD = assay: as above; settings: P. falciparum in erythrocytes, SYBR Green DNA, 72 h; series mostly up to 12.8 µM
Summary of the method: as §1

SC27B = assay: as above; settings: P. falciparum in erythrocytes, SYBR Green DNA, 72 h; series mostly up to 12.8 µM
Summary of the method: as §1

[5] = target: Glucocorticoid receptor (Homo sapiens) (UniProt P04150); assay: GR-GFP Redistribution (AID 450;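 active means compounds whose dose series gives a full or clear partial fitted curve of increased nuclear translocation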; further: potency means the concentration at half of the fitted maximal effect); settings: U2OS GR-GFP nuclear translocation, laser cytometry, 2 h
Sequence of Glucocorticoid receptor (Homo sapiens) (P04150 whole entry, looked up, the tested form may be a part): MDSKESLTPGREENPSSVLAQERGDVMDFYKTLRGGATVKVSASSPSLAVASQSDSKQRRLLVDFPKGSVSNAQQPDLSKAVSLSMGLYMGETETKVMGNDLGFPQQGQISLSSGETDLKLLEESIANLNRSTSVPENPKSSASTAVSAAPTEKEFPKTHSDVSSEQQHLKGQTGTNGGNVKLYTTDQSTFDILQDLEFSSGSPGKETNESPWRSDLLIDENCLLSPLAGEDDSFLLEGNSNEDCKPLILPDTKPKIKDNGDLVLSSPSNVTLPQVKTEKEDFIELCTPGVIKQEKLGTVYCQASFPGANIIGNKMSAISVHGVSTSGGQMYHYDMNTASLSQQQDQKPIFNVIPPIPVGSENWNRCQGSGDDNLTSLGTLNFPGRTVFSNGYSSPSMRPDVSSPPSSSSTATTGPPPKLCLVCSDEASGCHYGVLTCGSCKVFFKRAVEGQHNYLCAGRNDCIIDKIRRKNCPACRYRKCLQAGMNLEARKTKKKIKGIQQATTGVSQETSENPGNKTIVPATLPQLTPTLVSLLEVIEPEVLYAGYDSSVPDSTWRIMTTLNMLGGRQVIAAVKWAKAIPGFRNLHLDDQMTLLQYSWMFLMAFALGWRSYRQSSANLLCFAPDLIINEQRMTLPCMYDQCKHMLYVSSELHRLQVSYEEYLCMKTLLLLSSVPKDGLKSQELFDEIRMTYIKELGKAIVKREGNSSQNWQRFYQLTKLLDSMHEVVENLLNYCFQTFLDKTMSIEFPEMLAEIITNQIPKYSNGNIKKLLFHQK

[6] = target: Glucocorticoid receptor (Homo sapiens) (UniProt P04150); assay: GR-EFC Redistribution (AID 451; calls by dose curve; further: potency means the concentration at half of the fitted maximal effect); settings: CHO-K1 GR-EFC translocation, beta-gal luminescence, 2 h
Summary of the method: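 CHO-K1 cells expressing nuclear EA and GR-ED fragments of b-gal; compounds titrated up to 46 uM final, 2 h at 37 C. GR nuclear translocation read as complemented b-gal luminescence after 1 h RT detection.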

[7] = target: Mitogen-activated protein kinase 10 (Mus musculus) (UniProt Q61831); assay: JNK3 AlphaScreen Assay (AID 530; active means well fitted curve in either direction with a large enough effect, not every such curve was filed as active;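 further: kinase came from lysate of stimulated human HepG2 cells; signal reports phosphorylation of biotinylated GST-cJun 1-79 at Ser73 with 10 µM ATP; on the % scale 0 is the no-effect control and ±100 the full control effect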); settings: JNK3 lysate, c-Jun phosphorylation; series mostly up to 25.6 µM
Summary of the method: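 Activity was read by AlphaScreen after JNK3-containing HepG2 lysate (cytokine pre-activated) phosphorylated biotinylated GST-cJun with 10 uM ATP at room temperature. Phospho-Ser73 cJun antibody with Protein-A acceptor beads provided detection.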

[8] = measured here: cell count channel max response
[9] = measured here: lipid channel max response

COc1c(O)cc(O)cc1O
activity change, negative = inhibition [1]: -1.6% (inactive) | max response [1, 8]: 3.65% | max response [1, 9]: 4.87% | Potency [2]: inactive

COC(=O)N/N=C/C1=C[N+](=O)c2ccccc2[N+]1=O
activity change, negative = inhibition [1]: 12.7% (inactive) | max response [1, 8]: 5.74% | max response [1, 9]: 17.7% | outcome [3]: inactive | Potency [2]: inactive | activity, negative = inhibition ([4]; parasite line A): -2.61% (inactive) | activity, negative = inhibition ([4]; parasite line B): -4.8% (inactive) | Potency (3D7): inactive | Potency (AS120): inactive | Potency (C2A): inactive | Potency (CP217): inactive | Potency (CP237): inactive | Potency (CP238): inactive | Potency (CP252): inactive | Potency (CP262): inactive | Potency (CP269): inactive | Potency (CP297): inactive | Potency (ECU): inactive | Potency (PAD): inactive | Potency (SC27B): inactive

CC1=C(CCC(=O)O)c2cc3nc(cc4[nH]c(cc5[nH]c(cc1n2)c(C)c5C(C)O)c(C)c4C(C)O)C(C)=C3CCC(=O)O (stereo unspecified)
activity change, negative = inhibition [1]: 3.12% (inactive) | max response [1, 8]: 12.6% | max response [1, 9]: 18.6% | Potency [2]: inactive

O=C1OC(CO)C(O)C(O)C1O (stereo unspecified)
activity change, negative = inhibition [1]: 6.29% (inactive) | max response [1, 8]: 17.3% | max response [1, 9]: 26.8% | outcome [3]: inactive | Potency [2]: inactive | activity, negative = inhibition ([4]; parasite line A): 11.9% (inactive) | activity, negative = inhibition ([4]; parasite line B): -2.03% (inactive) | Potency (3D7): inactive | Potency (AS120): inactive | Potency (C2A): inactive | Potency (CP217): inactive | Potency (CP237): inactive | Potency (CP238): inactive | Potency (CP252): inactive | Potency (CP262): inactive | Potency (CP269): inactive | Potency (CP297): inactive | Potency (ECU): inactive | Potency (PAD): inactive | Potency (SC27B): inactive

CC1(C)SC2C(N3C(=O)C(c4ccccc4)NC3(C)C)C(=O)N2C1C(=O)O (stereo unspecified)
activity change, negative = inhibition [1]: 8.56% (inactive) | max response [1, 8]: 12.6% | max response [1, 9]: 31% | outcome [3]: inactive | activity, negative = inhibition ([4]; parasite line A): -1.6% (inactive) | activity, negative = inhibition ([4]; parasite line B): 9.57% (inactive) | Potency (3D7): inactive | Potency (AS120): inactive | Potency (C2A): inactive | Potency (CP217): inactive | Potency (CP237): inactive | Potency (CP238): inactive | Potency (CP252): inactive | Potency (CP262): inactive | Potency (CP269): inactive | Potency (CP297): inactive | Potency (ECU): inactive | Potency (PAD): inactive | Potency (SC27B): inactive

C/C(=C\CNc1ncnc2nc[nH]c12)CO
Potency [5]: > 46000 nM (inactive) | Potency [6]: > 46000 nM (inactive) | Potency [7]: inactive | activity change, negative = inhibition [1]: -1.3% (inactive) | max response [1, 8]: 4.12% | max response [1, 9]: 3.25%

CC(C)=CCC[C@](C)(O)C1CC=C(C)CC1 (stereo partly specified)
activity change, negative = inhibition [1]: 6.04% (inactive) | max response [1, 8]: -2.85% | max response [1, 9]: 4.12% | outcome [3]: inactive | activity, negative = inhibition ([4]; parasite line A): -5.22% (inactive) | activity, negative = inhibition ([4]; parasite line B): 7.19% (inactive) | Potency (3D7): inactive | Potency (AS120): inactive | Potency (C2A): inactive | Potency (CP217): inactive | Potency (CP237): inactive | Potency (CP238): inactive | Potency (CP252): inactive | Potency (CP262): inactive | Potency (CP269): inactive | Potency (CP297): inactive | Potency (ECU): inactive | Potency (PAD): inactive | Potency (SC27B): inactive

COc1ccc2cc1Oc1ccc(cc1)CC1c3c(cc4c(c3Oc3cc5c(cc3OC)CCN(C)C5C2)OCO4)CCN1C (stereo unspecified)
activity change, negative = inhibition [1]: 10.7% (inactive) | max response [1, 8]: 5.9% | max response [1, 9]: 21% | outcome [3]: inactive | Potency ([4]; parasite line A): 8910 nM (active) | Potency ([4]; parasite line B): 10000 nM (active) | Potency (3D7): 11200 nM (active) | Potency (AS120): 3980 nM (active) | Potency (C2A): 11200 nM (active) | Potency (CP217): 8910 nM (active) | Potency (CP237): 2820 nM (active) | Potency (CP238): 7080 nM (active) | Potency (CP252): 8910 nM (active) | Potency (CP262): 8490 nM (active) | Potency (CP269): 13500 nM (active) | Potency (CP297): 10700 nM (active) | Potency (ECU): 8910 nM (active) | Potency (PAD): 8910 nM (active) | Potency (SC27B): 7080 nM (active)

COc1cc(C2c3cc4c(cc3C(O[C@@H]3OC5COC(c6cccs6)OC5C(O)C3O)C3COC(=O)C23)OCO4)cc(OC)c1O (stereo partly specified)
Potency [1]: 5010 nM (active) | max response [1, 8]: 22.3% | max response [1, 9]: -100% | outcome [3]: inactive | Potency [2]: inactive | Potency ([4]; parasite line A): 1120 nM (active) | Potency ([4]; parasite line B): 2000 nM (active) | Potency (3D7): 2000 nM (active) | Potency (AS120): 1000 nM (active) | Potency (C2A): 2240 nM (active) | Potency (CP217): 2000 nM (active) | Potency (CP237): 2240 nM (active) | Potency (CP238): 2000 nM (active) | Potency (CP252): 1120 nM (active) | Potency (CP262): 8490 nM (active) | Potency (CP269): 1690 nM (active) | Potency (CP297): 4780 nM (active) | Potency (ECU): 2510 nM (active) | Potency (PAD): 2000 nM (active) | Potency (SC27B): 3160 nM (active)

NC(C(=O)O)[C@@H]1CC(Cl)=NO1 (stereo partly specified)
activity change, negative = inhibition [1]: 6.89% (inactive) | max response [1, 8]: 16.9% | max response [1, 9]: 29% | outcome [3]: inactive | Potency [2]: inactive | Potency ([4]; parasite line A): 1260 nM (active) | Potency ([4]; parasite line B): 2820 nM (active) | Potency (3D7): 1000 nM (active) | Potency (AS120): 1780 nM (active) | Potency (C2A): 1120 nM (active) | Potency (CP217): 1120 nM (active) | Potency (CP237): 1260 nM (active) | Potency (CP238): 2820 nM (active) | Potency (CP252): 2820 nM (active) | Potency (CP262): 4260 nM (active) | Potency (CP269): 2690 nM (active) | Potency (CP297): 3380 nM (active) | Potency (ECU): 2240 nM (active) | Potency (PAD): 708 nM (active) | Potency (SC27B): 1410 nM (active)
